Compound activity from PubChem BioAssay.
The entries come from a sample that favours hits as a whole.
ROS inducer – cancer cell ROS induction; ROS induction (% of piperlongumine), % at 10 µM; AID 624156; U2OS ROS induction, H2DCF-DA fluorescence; 46,000 compounds, 2% hits; in the data active means ROS induction above about 79%, passing the limit was not always enough
Each line names hits and unclear results; the compound was inactive in the other large screens.

COc1ccc([Si](C)(C)[C@@H]2[C@@H](CCO)O[C@]3(C(=O)N(C)c4ccccc43)[C@H]2C)cc1	none
COc1cc(Cl)c(C)cc1NC(=O)CN(C)S(=O)(=O)c1ccc(Br)cc1	none
CC(=O)c1cccc(NC(=O)CSc2nc(N3CCCCC3)nc(N3CCCCC3)n2)c1	none
CC(=O)OCC(=O)[C@@]1(O)[C@H](C)C[C@H]2[C@@H]3CCC4=CC(=O)C=C[C@]4(C)[C@@]3(F)[C@@H](O)C[C@@]21C	none
CN(CC(=O)N1CCN(c2ccccc2)CC1)S(=O)(=O)c1ccccc1	none
C[C@@H]1CN([C@@H](C)CO)C(=O)c2cc(NC(=O)C3CC3)ccc2O[C@H]1CN(C)C(=O)Nc1ccc(C(F)(F)F)cc1	none
COc1ccc(-c2nc(C)c(CCNS(=O)(=O)N(C)C)s2)cc1	none
COc1ccc(C(=O)N2c3ccccc3CCc3ccccc32)cc1	none
CC(=O)OCC(=O)[C@@]12OC3(CCCC3)O[C@@H]1CC1C3CCC4=CC(=O)C=C[C@]4(C)[C@@]3(F)[C@@H](O)C[C@@]12C (some centres not stated)	ROS inducer 129.5
Cc1ccc(-c2csc3ncnc(NCCN4CCNC4=O)c23)cc1	none
COc1ccc(CSc2nnc(CSc3cccs3)n2C)cc1	ROS inducer 87
CCN1CNC(=S)N(C2CCCCC2)C1	none
COC(=O)CNS(=O)(=O)c1ccc(I)cc1	none
O=C(NC1CC1)c1ccc(Cl)cc1Cl	none
C[C@H](CO)N1C[C@H](C)[C@@H](CN(C)Cc2ccc(Oc3ccccc3)cc2)Oc2c(NC(=O)C3CC3)cccc2C1=O	ROS inducer 84
COc1ccc(/C=C2\OC(=S)N(C)C2=O)cc1	none
COc1ccc(C#Cc2cnc3c(c2)C(=O)N([C@H](C)CO)C[C@H](C)[C@H](CN(C)C(=O)NC2CCCCC2)O3)cc1OC	ROS inducer 135
Cc1cc(C)cc(-n2c(SCC(=O)NCc3ccc(F)cc3)nc3c(c2=O)SCC3)c1	none
CCN1C(=O)CC(C(=O)Nc2ccccc2)SC1=Nc1ccccc1 (configuration not stated)	none
COc1ccc([Si](C)(C)[C@@H]2[C@@H](CCn3cc([C@H](O)c4ccccc4)nn3)O[C@]3(C(=O)N(Cc4cccc(N5CCOC5=O)c4)c4ccccc43)[C@H]2C)cc1	ROS inducer 116.3
CSc1cccc(NC(=O)c2ccc3snnc3c2)c1	none
C[C@H]1CN([C@@H](C)CO)C(=O)c2cc(NC(=O)Nc3ccc4c(c3)OCO4)ccc2O[C@H]1CN(C)Cc1ccc(C(F)(F)F)cc1	none
C=CCN1C(=O)[C@]2(O[C@H](CCO)[C@@H]([Si](C)(C)c3ccc(OC)cc3)[C@@H]2C)c2cc(N3CCC3=O)ccc21	none
Cc1ccc(Cn2c(SCc3cccc(C(F)(F)F)c3)nc3ccncc32)cc1	none
CCn1c(C(=O)NCCc2ccccc2)cc2oc3ccccc3c21	none
O=C(NC1CCCC1)c1ccccc1	none
CC(C)NC(=O)N1CCc2sccc2C1c1ccc(Cl)cc1 (configuration not stated)	none
COC(=O)c1ccc2c(=O)n(CCC3=CCCCC3)c(SCc3ccc(Cl)cc3)nc2c1	none
C[C@H]1CN([C@@H](C)CO)C(=O)c2cc(N(C)C)ccc2O[C@H]1CN(C)Cc1ccc(-c2ccccc2)cc1	none
C[C@H](CO)N1C[C@H](C)[C@@H](CN(C)Cc2ccc(-c3ccccc3)cc2)Oc2c(NC(=O)C3CCOCC3)cccc2C1=O	none
COc1ccc(Cl)cc1NS(C)(=O)=O	none
CCc1ccc(NC(=O)Cn2c(C(=O)OC)cc3oc4ccccc4c32)cc1	none
COc1ccc(NC(=O)/C=C/c2ccccc2)cc1	none
COc1ccc(S(=O)(=O)Nc2ccc3c(c2)CC(=O)N([C@H](C)CO)C[C@H](C)[C@H](CN(C)Cc2ccc(Oc4ccccc4)cc2)O3)cc1	none
C=CCN1C(=O)[C@]2(O[C@H](CCn3cc(CCO)nn3)[C@@H]([Si](C)(C)c3ccc(OC)cc3)[C@@H]2C)c2ccccc21	none
Cc1noc(C)c1NC(=O)Nc1ccc2c(c1)C(=O)N([C@@H](C)CO)C[C@H](C)[C@H](CN(C)C(=O)Nc1c(C)noc1C)O2	none
Cc1ccc(S(=O)(=O)N(C)C[C@@H]2Oc3ccc(NC(=O)Nc4ccc(C(F)(F)F)cc4)cc3CC(=O)N([C@@H](C)CO)C[C@@H]2C)cc1	ROS inducer 98
Cc1cc(Br)ccc1NC(=O)CN(C)S(=O)(=O)c1ccc(Cl)cc1	ROS inducer 135
CCN(Cc1ccccc1)C(=O)C(C)Oc1ccccc1 (configuration not stated)	none
CC(=O)N1CCOc2cc(S(=O)(=O)N3CCCCC3C)ccc21 (configuration not stated)	none
O=C(c1cc(-c2ccc(F)cc2)no1)N1CCN(c2cccc(Cl)c2)CC1	none
FC(F)(F)c1nnc2n1Nc1nc3ccccc3nc1S2	ROS inducer 704
CC1=C/C(=C\N(C)c2ccccc2)C(=O)S1	none
CC1CCCCN1S(=O)(=O)c1ccc(Cl)cc1 (configuration not stated)	none
C=CCNC(=O)[C@@H]1[C@H]2C(=O)O[C@H](c3ccccc3)[C@H](c3ccccc3)N2[C@H](c2ccccc2OCCO)[C@@]12C(=O)Nc1ccc(C#CCC(C(=O)OC)C(=O)OC)cc12	ROS inducer 192
COc1ccc([Si](C)(C)[C@H]2[C@H](CCn3cc(CCO)nn3)O[C@@]3(C(=O)N(Cc4cccc(N5CCOC5=O)c4)c4ccccc43)[C@@H]2C)cc1	ROS inducer 106.8
COc1ccc(S(=O)(=O)Nc2cccc3c2O[C@@H](CN(C)Cc2ccc(Cl)c(Cl)c2)[C@@H](C)CN([C@H](C)CO)C3=O)cc1	none
Cc1cccc(N2C(=NC(=O)c3ccc(Br)cc3)SC3CS(=O)(=O)CC32)c1 (configuration not stated)	none
COc1ccc(CCN(Cc2ccccn2)S(=O)(=O)c2ccc(C(C)(C)C)cc2)cc1OC	none
Cc1noc(C)c1NC(=O)Nc1ccc2c(c1)C(=O)N([C@H](C)CO)C[C@@H](C)[C@H](CN(C)C(=O)Nc1c(C)noc1C)O2	ROS inducer 104.8
O=C(c1cnc2c(c1)COc1ccccc1-2)c1cc(Cl)ccc1O	none
C/C=C/[C@H](CCn1cc(CCO)nn1)[Si](C)(C)c1ccc(OC)cc1	none
O=c1n(CCSc2nnnn2-c2ccccc2)nnn1-c1ccccc1	none
N#CC1=C(SCC(=O)Nc2ccc(F)cc2)NC(=O)C(C#N)C12CCCCC2 (configuration not stated)	none
COC(=O)Nc1c(C)cc(C)cc1C	none
O=C1N(CCS(=O)(=O)c2ccccc2)c2ccccc2[C@@H]2OC(c3ccc(OCCCO)cc3)=N[C@]12CCS(=O)(=O)c1ccccc1	none
COc1c(OC)c(O)c2c(=O)c(O)c(-c3ccccc3)oc2c1OC	none
COc1ccc(S(=O)(=O)N(C)CC(=O)Nc2ccccc2Br)cc1Cl	ROS inducer 112
